# From paper PMC7862700, “An all-to-all approach to the identification of sequence-specific readers for epigenetic DNA modifications on cytosine”
# Experiments:
# Assay in all cases: DAPPL (digital affinity profiling via proximity ligation, sequencing); 10 mM Tris-HCl pH 7.5, 50 mM NaCl, 1 mM DTT, 4% glycerol, room temperature, 30 min; GST-TFs on glutathione beads, 16-mer random dsDNA library, 0.1% formaldehyde crosslink after washing; high values mean tight binding
# FLI1 = target: T1, FLI1 (Homo sapiens, UniProt Q01543 1-452); conditions: protein: recombinant; tags: N-terminal GST; dsDNA, one strand shown
# T1 sequence: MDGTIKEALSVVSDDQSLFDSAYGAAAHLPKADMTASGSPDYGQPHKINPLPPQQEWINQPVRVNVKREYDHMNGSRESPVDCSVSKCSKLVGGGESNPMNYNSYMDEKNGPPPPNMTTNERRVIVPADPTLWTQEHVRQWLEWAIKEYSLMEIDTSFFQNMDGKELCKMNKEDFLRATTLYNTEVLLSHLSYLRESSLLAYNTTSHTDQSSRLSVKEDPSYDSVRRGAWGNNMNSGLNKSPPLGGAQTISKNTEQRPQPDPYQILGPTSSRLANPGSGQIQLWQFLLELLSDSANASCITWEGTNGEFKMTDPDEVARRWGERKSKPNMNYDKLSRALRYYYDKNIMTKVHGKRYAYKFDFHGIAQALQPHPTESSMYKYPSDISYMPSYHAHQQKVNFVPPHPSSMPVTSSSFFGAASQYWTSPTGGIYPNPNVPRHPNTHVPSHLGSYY
# Outline: (§1)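 Human transcription factors were made in yeast as GST fusions, captured on glutathione beads and barcoded with DNA. With a tag-only sample included, the pool was incubated with 200 nmole of a random double-stranded 16-mer DNA library in Tris/NaCl/DTT/glycerol buffer at room temperature for 30 min, then crosslinked with 0.1% formaldehyde after washing, ligated by proximity, amplified and sequenced. For binding signal, each hexamer's read frequency for a factor is divided by its frequency for the tag-only sample.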
# ELK1 = target: T2, ELK1 (Homo sapiens, UniProt P19419 1-428); conditions: protein: recombinant; tags: N-terminal GST; dsDNA, one strand shown
# T2 sequence: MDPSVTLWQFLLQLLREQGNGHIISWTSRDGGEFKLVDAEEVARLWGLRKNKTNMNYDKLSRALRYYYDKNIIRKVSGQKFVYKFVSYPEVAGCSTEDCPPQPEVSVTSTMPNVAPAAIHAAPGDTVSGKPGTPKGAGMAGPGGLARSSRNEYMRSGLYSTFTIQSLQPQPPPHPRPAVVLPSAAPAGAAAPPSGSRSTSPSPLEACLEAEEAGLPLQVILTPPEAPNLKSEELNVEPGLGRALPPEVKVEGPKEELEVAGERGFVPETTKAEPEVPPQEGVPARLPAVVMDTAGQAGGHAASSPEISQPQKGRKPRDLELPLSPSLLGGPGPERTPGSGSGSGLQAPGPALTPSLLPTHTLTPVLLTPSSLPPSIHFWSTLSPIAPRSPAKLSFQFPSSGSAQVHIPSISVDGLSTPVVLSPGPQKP
# Outline: as §1
# GABPA = target: T3, GABPA (Homo sapiens, UniProt Q06546 1-454); conditions: protein: recombinant; tags: N-terminal GST; dsDNA, one strand shown
# T3 sequence: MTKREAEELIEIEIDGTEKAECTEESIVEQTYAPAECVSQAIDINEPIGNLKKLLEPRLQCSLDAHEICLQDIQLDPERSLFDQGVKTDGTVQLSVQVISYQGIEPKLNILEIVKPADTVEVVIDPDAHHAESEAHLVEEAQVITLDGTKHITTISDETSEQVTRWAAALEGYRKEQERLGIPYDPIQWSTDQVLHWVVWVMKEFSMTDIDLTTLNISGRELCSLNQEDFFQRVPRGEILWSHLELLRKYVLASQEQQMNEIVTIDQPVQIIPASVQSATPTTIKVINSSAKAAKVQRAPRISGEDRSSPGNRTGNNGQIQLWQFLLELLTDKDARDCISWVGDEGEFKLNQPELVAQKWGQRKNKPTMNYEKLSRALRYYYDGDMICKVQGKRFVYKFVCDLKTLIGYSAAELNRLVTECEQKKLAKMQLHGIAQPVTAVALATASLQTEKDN
# Outline: as §1
# ERG = target: T4, ERG (Homo sapiens, UniProt P11308 1-479); conditions: protein: recombinant; tags: N-terminal GST; dsDNA, one strand shown
# T4 sequence: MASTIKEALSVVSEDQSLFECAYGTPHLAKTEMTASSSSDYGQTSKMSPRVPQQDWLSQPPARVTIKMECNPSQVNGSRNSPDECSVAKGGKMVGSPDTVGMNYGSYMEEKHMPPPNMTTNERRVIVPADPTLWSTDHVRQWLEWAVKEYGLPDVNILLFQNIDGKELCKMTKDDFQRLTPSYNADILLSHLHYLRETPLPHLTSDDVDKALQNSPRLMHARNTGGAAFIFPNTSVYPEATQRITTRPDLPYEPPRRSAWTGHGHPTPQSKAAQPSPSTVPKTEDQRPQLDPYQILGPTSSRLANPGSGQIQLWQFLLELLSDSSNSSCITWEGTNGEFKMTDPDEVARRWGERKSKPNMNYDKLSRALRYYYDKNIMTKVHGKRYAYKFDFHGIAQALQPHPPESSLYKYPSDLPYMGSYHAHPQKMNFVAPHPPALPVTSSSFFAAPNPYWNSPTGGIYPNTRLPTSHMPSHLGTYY
# Outline: as §1
# ELF1 = ELF1 (Homo sapiens, UniProt P32519 1-619); conditions: protein: recombinant; tags: N-terminal GST; dsDNA, one strand shown
# Outline: as §1
# EHF = target: T5, EHF (Homo sapiens, UniProt Q9NZC4 1-300); conditions: protein: recombinant; tags: N-terminal GST; dsDNA, one strand shown
# T5 sequence: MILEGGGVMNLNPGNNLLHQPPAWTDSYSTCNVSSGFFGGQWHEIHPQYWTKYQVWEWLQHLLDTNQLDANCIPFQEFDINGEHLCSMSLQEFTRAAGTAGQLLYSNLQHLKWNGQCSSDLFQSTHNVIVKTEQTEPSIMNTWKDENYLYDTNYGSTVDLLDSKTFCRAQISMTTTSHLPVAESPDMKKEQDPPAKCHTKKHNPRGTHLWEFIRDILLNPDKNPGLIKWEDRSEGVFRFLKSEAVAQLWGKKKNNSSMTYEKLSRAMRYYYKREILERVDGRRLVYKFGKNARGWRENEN
# Outline: as §1
# SPI1 = SPI1 (Homo sapiens, UniProt P17947 1-270); conditions: protein: recombinant; tags: N-terminal GST; dsDNA, one strand shown
# Outline: as §1
# SPIB = SPIB (Homo sapiens, UniProt Q01892 1-262); conditions: protein: recombinant; tags: N-terminal GST; dsDNA, one strand shown
# Outline: as §1
# ELK3 = target: T6, ELK3 (Homo sapiens, UniProt P41970 1-407); conditions: protein: recombinant; tags: N-terminal GST; dsDNA, one strand shown
# T6 sequence: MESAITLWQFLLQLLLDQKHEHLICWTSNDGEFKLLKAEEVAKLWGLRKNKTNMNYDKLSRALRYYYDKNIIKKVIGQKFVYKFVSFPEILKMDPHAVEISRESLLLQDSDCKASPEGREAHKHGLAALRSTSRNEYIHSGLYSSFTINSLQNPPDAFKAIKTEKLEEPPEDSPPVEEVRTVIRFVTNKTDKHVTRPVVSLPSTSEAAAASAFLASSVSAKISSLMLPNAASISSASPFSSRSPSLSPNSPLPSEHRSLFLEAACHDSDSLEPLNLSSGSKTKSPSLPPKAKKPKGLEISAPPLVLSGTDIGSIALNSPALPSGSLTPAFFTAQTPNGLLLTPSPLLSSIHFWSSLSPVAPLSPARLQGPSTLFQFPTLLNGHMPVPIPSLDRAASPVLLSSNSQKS
# Outline: as §1
# FEV = target: T7, FEV (Homo sapiens, UniProt Q99581 1-238); conditions: protein: recombinant; tags: N-terminal GST; dsDNA, one strand shown
# T7 sequence: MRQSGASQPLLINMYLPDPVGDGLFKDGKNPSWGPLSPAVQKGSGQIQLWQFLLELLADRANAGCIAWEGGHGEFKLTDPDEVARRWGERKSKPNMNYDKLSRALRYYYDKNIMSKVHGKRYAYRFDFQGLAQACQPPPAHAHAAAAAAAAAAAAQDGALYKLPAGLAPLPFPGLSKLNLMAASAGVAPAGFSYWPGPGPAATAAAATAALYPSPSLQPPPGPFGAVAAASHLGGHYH
# Outline: as §1
# ETV5 = ETV5 (Homo sapiens, UniProt P41161 1-510); conditions: protein: recombinant; tags: N-terminal GST; dsDNA, one strand shown
# Outline: as §1
# SPIC = target: T8, SPIC (Homo sapiens, UniProt Q8N5J4 1-248); conditions: protein: recombinant; tags: N-terminal GST; dsDNA, one strand shown
# T8 sequence: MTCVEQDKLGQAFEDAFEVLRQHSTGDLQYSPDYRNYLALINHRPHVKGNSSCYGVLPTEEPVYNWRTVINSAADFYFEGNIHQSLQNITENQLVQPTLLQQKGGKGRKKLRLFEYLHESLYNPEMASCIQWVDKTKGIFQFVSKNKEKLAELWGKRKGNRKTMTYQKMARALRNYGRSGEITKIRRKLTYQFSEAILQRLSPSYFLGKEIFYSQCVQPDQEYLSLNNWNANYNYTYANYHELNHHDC
# Outline: as §1
# ELF4 = ELF4 (Homo sapiens, UniProt Q99607 1-663); conditions: protein: recombinant; tags: N-terminal GST; dsDNA, one strand shown
# Outline: as §1
# ELK4 = target: T9, ELK4 (Homo sapiens, UniProt P28324-2 1-405); conditions: protein: recombinant; tags: N-terminal GST; dsDNA, one strand shown
# T9 sequence: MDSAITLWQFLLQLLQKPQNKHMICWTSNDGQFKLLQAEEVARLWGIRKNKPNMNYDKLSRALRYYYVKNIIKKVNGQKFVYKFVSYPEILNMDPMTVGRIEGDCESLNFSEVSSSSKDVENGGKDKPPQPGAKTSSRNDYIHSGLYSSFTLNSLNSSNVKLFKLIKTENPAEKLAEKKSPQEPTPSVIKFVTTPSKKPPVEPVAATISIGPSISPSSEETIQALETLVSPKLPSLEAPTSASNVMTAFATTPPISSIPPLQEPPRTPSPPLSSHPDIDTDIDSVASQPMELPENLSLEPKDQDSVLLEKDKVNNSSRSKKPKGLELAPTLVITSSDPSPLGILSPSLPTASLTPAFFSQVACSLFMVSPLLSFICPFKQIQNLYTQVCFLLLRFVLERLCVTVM
# Outline: as §1
# ETV2 = target: T10, ETV2 (Homo sapiens, UniProt O00321 1-342); conditions: protein: recombinant; tags: N-terminal GST; dsDNA, one strand shown
# T10 sequence: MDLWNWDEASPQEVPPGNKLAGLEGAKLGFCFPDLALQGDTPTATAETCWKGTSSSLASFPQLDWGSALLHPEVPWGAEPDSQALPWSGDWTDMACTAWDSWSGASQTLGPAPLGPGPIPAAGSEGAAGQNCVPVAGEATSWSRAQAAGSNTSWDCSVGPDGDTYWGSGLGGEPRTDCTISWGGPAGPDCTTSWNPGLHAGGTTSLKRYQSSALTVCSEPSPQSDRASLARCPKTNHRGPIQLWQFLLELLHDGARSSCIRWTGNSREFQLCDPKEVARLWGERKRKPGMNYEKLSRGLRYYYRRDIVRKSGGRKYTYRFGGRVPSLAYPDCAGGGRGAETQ
# Outline: as §1
# ELF3 = target: T11, ELF3 (Homo sapiens, UniProt P78545 1-371); conditions: protein: recombinant; tags: N-terminal GST; dsDNA, one strand shown
# T11 sequence: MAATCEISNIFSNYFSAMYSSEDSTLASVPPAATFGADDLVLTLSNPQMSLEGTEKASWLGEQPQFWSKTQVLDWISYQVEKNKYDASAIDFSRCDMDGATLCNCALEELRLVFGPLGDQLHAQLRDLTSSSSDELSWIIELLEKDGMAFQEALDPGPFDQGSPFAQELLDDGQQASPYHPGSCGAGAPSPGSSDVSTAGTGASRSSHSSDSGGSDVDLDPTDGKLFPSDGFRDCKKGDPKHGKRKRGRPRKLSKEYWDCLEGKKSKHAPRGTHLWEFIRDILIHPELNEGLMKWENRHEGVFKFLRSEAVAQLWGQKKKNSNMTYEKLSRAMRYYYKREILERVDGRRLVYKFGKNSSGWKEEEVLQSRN
# Outline: as §1
# CRX = CRX (Homo sapiens, UniProt O43186 1-299); conditions: protein: recombinant; tags: N-terminal GST; dsDNA, one strand shown
# Outline: as §1
# ETV1 = ETV1 (Homo sapiens, UniProt P50549 1-477); conditions: protein: recombinant; tags: N-terminal GST; dsDNA, one strand shown
# Outline: as §1
# HSF1 = HSF1 (Homo sapiens, UniProt Q00613 1-529); conditions: protein: recombinant; tags: N-terminal GST; chain copies: 3; dsDNA, one strand shown
# Outline: as §1
# Sequence of ELF1 (P32519 whole entry): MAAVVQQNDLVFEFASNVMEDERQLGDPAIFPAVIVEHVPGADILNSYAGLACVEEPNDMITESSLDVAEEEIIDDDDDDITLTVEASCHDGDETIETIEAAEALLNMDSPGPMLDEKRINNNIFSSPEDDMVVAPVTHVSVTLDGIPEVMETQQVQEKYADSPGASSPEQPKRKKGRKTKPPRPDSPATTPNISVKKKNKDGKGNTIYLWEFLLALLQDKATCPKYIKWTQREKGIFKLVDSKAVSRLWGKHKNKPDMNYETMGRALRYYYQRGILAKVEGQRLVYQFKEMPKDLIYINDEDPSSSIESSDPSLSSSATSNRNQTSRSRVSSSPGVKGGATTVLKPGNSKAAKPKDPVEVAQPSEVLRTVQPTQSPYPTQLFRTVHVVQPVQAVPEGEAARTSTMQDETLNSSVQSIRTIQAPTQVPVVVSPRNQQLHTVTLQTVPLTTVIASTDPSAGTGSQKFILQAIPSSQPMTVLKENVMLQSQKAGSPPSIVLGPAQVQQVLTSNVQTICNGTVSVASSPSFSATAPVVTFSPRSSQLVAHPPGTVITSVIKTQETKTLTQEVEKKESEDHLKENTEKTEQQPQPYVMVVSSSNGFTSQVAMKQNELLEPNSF
# Sequence of ETV5 (P41161 whole entry): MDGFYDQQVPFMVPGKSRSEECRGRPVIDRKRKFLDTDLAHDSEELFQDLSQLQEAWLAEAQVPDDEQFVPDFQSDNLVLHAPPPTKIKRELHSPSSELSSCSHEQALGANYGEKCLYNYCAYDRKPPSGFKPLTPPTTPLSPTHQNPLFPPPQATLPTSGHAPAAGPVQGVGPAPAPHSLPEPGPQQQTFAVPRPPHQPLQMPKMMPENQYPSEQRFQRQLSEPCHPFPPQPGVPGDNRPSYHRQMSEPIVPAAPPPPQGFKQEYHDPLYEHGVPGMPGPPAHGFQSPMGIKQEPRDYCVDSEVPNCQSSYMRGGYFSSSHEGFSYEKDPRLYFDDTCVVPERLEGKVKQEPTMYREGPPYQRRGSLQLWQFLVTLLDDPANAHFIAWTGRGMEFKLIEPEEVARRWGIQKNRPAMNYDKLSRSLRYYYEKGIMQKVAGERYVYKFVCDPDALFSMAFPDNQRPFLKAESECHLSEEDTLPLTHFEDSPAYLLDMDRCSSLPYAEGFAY
# Sequence of CRX (O43186 whole entry): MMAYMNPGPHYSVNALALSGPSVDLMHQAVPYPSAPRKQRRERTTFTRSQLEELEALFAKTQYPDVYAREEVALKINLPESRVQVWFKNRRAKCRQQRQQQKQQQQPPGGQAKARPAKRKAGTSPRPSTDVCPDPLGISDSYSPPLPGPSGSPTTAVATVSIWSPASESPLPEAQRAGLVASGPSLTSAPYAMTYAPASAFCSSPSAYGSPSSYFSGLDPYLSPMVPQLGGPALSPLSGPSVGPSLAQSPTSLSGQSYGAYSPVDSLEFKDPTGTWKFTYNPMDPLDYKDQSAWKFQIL
# Sequence of ETV1 (P50549 whole entry): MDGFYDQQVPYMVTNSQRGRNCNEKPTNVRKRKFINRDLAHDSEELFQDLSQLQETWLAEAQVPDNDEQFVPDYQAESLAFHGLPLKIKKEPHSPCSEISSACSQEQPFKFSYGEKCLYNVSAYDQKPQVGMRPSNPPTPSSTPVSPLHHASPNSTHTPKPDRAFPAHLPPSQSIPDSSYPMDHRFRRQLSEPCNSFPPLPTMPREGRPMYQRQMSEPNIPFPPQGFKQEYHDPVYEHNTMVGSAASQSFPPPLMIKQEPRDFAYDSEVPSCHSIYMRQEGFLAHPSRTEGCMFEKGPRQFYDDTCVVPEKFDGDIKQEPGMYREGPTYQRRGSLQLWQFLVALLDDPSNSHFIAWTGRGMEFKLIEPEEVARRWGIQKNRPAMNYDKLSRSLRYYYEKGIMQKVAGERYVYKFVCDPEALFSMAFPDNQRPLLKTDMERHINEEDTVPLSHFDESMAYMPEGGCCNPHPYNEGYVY
# Sequence of ELF4 (Q99607 whole entry): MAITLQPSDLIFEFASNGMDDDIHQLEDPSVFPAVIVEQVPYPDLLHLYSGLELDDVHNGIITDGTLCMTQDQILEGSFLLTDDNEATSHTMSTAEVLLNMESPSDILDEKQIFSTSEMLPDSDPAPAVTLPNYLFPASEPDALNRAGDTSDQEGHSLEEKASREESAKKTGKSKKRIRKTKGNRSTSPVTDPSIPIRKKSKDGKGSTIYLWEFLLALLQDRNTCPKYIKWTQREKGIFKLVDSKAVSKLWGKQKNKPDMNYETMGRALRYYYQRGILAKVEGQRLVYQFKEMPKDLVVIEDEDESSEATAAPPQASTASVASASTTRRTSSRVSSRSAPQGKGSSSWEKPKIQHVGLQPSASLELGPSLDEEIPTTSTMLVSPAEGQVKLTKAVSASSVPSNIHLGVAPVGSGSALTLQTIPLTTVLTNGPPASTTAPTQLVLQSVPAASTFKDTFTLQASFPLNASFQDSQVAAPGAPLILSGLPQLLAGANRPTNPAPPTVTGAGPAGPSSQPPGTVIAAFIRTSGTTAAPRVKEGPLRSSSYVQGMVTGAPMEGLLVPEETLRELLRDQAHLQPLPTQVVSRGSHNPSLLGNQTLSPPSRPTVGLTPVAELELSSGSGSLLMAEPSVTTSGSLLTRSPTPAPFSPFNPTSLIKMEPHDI
# Sequence of SPIB (Q01892 whole entry): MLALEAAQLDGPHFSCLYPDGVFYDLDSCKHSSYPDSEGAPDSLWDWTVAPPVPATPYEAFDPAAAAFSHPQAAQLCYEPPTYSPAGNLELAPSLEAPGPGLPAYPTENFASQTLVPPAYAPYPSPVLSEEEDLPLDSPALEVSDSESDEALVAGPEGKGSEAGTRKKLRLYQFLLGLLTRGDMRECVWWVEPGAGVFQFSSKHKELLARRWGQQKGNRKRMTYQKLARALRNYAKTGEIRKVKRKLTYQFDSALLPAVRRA
# Sequence of HSF1 (Q00613 whole entry): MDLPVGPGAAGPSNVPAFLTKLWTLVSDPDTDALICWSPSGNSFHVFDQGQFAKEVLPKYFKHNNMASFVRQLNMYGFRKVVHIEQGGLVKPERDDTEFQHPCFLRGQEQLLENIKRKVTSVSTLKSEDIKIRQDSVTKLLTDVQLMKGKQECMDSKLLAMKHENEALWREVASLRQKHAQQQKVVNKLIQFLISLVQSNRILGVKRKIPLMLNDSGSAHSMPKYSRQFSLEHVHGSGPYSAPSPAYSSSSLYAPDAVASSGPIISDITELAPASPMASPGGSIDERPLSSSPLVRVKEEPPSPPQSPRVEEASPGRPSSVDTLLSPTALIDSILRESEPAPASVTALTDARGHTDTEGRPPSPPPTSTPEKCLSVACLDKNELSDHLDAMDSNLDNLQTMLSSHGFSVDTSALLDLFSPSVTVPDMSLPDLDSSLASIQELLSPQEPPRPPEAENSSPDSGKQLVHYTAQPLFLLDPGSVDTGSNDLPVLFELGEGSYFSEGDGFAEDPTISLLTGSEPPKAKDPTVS
Sequence,binding signal (FLI1),binding signal (ELK1),binding signal (GABPA),binding signal (ERG),binding signal (ELF1),binding signal (EHF),binding signal (SPI1),binding signal (SPIB),binding signal (ELK3),binding signal (FEV),binding signal (ETV5),binding signal (SPIC),binding signal (ELF4),binding signal (ELK4),binding signal (ETV2),binding signal (ELF3),binding signal (CRX),binding signal (ETV1),binding signal (HSF1)
CGGTTT,"1.26 fold enrichment (6-mer frequency, TF over GST control)","1.18 fold enrichment (6-mer frequency, TF over GST control)","1.25 fold enrichment (6-mer frequency, TF over GST control)","1.33 fold enrichment (6-mer frequency, TF over GST control)","1.26 fold enrichment (6-mer frequency, TF over GST control)","1.27 fold enrichment (6-mer frequency, TF over GST control)","1.44 fold enrichment (6-mer frequency, TF over GST control)","1.23 fold enrichment (6-mer frequency, TF over GST control)","1.25 fold enrichment (6-mer frequency, TF over GST control)","1.44 fold enrichment (6-mer frequency, TF over GST control)","1.21 fold enrichment (6-mer frequency, TF over GST control)","1.23 fold enrichment (6-mer frequency, TF over GST control)","1.21 fold enrichment (6-mer frequency, TF over GST control)","1.23 fold enrichment (6-mer frequency, TF over GST control)","1.11 fold enrichment (6-mer frequency, TF over GST control)","1.24 fold enrichment (6-mer frequency, TF over GST control)","1.05 fold enrichment (6-mer frequency, TF over GST control)","1.32 fold enrichment (6-mer frequency, TF over GST control)",
CCTAGA,"1.04 fold enrichment (6-mer frequency, TF over GST control)","1.01 fold enrichment (6-mer frequency, TF over GST control)",,,"1.02 fold enrichment (6-mer frequency, TF over GST control)",,,,,,"1.01 fold enrichment (6-mer frequency, TF over GST control)",,,"1.07 fold enrichment (6-mer frequency, TF over GST control)",,"1.12 fold enrichment (6-mer frequency, TF over GST control)","1.22 fold enrichment (6-mer frequency, TF over GST control)",,"1.88 fold enrichment (6-mer frequency, TF over GST control)"
